Our source for the Percent Effect values is ChEMBL document CHEMBL3988442, “University of Dundee, Small-Polar-MMV Screening Library” (2021).

What all share (set-up): scale not given: direction of the effect not stated beside the values
Test [1] deals with Protein translocase subunit SecA (Escherichia coli (strain K12)) (UniProt P10408). In words: Assay to Identify E. coli SecA ATPase Inhibitors. Format: functional. The settings on record: 30 µM.
In test [2] the target is T1, Ubiquitin-activating enzyme e1, putative (Leishmania donovani (strain BPK282A1)) (UniProt E9BSI1).
T1 sequence (whole entry): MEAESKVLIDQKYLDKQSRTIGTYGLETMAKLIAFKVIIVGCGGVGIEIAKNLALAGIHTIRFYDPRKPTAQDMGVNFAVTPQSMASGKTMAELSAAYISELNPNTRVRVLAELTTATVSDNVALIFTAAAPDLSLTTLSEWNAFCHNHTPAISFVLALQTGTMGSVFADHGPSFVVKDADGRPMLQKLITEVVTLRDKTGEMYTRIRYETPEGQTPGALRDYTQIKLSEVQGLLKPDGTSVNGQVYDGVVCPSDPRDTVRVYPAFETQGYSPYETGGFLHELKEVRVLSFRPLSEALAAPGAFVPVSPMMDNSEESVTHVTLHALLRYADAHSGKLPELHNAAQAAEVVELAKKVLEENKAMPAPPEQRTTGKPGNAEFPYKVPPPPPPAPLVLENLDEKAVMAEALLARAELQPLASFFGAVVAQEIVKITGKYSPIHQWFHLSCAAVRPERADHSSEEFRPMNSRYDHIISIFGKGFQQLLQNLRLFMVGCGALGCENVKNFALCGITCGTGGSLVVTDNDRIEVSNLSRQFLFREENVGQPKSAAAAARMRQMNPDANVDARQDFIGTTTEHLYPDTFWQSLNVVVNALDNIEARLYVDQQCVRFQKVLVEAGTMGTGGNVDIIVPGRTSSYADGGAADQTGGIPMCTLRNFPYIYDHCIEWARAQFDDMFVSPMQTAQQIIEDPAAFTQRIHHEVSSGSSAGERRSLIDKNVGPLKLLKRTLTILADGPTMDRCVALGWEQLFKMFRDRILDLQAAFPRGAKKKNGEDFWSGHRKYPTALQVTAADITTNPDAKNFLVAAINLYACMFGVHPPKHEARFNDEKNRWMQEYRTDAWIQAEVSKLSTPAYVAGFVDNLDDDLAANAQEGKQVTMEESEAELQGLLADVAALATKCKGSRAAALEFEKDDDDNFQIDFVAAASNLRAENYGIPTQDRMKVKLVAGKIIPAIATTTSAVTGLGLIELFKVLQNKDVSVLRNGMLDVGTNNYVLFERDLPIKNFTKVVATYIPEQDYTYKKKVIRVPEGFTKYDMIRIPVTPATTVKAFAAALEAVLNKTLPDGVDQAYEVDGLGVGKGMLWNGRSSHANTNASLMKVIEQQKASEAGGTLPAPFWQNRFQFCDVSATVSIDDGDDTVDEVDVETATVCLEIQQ
The test is described as follows: Leishmania donovani Ubiquitin Activating Enzyme (LdE1). The settings on record: 30 µM. Type of test: functional.

The target in test [3] is AMP-activated protein kinase, AMPK (Homo sapiens) (UniProt P54646+O43741+P54619+Q9UGJ0+Q9Y478+Q13131+Q9UGI9). The test is described as follows: AMP-dependent Kinase enzyme assay. An in vitro enzyme assay that detects ADP turnover that is directly proportional to AMPK activity. This uses naive AMPK that is activated during the assay with MK-8722. Format: functional. The settings on record: 30 µM.

Test [4] deals with Sialic acid-binding Ig-like lectin 9 (Homo sapiens) (UniProt Q9Y336). The test is described as follows: Hs-Siglec9 ALPHAscreen SOP 20170721. The settings on record: 10 µM. A general note: Alpha assays give light when donor and acceptor beads are brought close together.
Chain of Sialic acid-binding Ig-like lectin 9 (Homo sapiens) (Q9Y336 whole entry): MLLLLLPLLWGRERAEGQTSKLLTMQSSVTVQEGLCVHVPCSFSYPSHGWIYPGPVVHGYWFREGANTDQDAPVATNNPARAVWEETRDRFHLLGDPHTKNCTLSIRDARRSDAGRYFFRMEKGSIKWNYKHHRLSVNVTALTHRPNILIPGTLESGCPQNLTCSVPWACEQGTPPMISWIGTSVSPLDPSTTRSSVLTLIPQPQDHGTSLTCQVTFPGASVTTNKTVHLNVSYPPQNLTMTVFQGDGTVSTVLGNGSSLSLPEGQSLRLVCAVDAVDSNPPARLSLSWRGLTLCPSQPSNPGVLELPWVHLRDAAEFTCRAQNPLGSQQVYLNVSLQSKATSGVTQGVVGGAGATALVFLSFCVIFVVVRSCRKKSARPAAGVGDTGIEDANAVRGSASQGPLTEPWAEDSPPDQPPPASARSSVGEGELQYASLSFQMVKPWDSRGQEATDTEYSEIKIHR
The subject of test [5] is Trypanosoma cruzi. The test is described as follows: Trypanosoma cruzi phosphomannomutase and mannose-1-phosphate guanylyltransferase assay. The following applies: 10 µM. Format: functional.
Test [6] deals with T2, Arginase-2, mitochondrial (Homo sapiens) (UniProt P78540).
T2 sequence (whole entry): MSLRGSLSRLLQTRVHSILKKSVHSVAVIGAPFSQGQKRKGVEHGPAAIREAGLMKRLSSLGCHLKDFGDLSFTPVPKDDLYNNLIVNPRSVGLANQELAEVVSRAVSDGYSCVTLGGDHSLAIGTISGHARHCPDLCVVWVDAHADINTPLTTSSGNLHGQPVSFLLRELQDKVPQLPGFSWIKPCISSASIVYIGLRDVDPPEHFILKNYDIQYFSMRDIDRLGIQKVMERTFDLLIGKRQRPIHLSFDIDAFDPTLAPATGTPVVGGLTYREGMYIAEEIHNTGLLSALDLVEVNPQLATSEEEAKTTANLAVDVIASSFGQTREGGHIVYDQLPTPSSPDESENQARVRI
The test is described as follows: in vitro enzyme assay to detect the production of urea directly proportional to the activity of Arginase II. Note: in the data most compounds retested in dose-response had high values. Type of test: functional. The settings on record: 33.3 µM.

Test [7] deals with T3, Proteasome subunit beta (Trypanosoma cruzi) (UniProt O96673).
T3 sequence (whole entry): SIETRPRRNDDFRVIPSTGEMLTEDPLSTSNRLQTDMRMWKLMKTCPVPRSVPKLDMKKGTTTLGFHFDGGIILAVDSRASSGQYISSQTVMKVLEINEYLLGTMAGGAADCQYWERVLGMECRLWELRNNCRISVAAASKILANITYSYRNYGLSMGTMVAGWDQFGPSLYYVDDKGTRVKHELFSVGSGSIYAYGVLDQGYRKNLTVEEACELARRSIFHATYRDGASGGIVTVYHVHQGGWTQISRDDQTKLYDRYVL
The test is described as follows: Trypanosoma cruzi proteasome chymotrypsin-like activity (TcProtChymo) assay. Note: in the data most compounds retested in dose-response had high values. Type of test: functional. The settings on record: 9.37 µM.

The species named for test [8] is Homo sapiens. In words: To identify inhibition of the IFN signalling (Jak-Stat) pathway via expression of an eGFP reporter gene under the control of an IFN-stimulated response element (ISRE) containing MxA promoter. Format: functional. The following applies: 30 µM. A general note: A reporter such as luciferase makes a cellular process visible.
The target of test [9] is T4, Tyrosyl-tRNA synthetase, putative (Trypanosoma cruzi (strain CL Brener)) (UniProt Q4DSP6).
T4 sequence (whole entry): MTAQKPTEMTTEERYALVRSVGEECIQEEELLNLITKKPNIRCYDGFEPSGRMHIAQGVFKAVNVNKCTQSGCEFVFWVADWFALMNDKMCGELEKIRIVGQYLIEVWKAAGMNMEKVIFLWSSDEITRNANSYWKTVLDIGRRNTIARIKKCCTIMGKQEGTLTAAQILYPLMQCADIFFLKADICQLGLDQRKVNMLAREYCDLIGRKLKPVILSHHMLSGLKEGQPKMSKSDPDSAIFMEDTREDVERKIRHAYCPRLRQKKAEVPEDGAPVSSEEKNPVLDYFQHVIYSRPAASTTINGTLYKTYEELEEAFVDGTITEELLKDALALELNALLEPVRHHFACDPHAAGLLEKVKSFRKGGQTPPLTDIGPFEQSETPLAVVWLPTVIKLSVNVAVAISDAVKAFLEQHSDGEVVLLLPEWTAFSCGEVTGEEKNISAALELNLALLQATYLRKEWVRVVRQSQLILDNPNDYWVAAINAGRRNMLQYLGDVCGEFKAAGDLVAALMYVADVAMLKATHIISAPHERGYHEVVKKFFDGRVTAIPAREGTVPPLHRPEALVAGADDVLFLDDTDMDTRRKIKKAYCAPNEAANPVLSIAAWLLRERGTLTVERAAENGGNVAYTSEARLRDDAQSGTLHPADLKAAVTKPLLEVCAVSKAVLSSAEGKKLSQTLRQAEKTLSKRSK
The test is described as follows: Trypanosoma cruzi tyrosyl tRNA synthetase (TcYRS) _High Tyrosine SOP. Note: in the data most compounds retested in dose-response had high values. The settings on record: 30 µM. Type of test: functional.

Test [10] has as its target T4, Tyrosyl-tRNA synthetase, putative (Trypanosoma cruzi (strain CL Brener)). The test is described as follows: Trypanosoma cruzi tyrosyl tRNA synthetase (TcYRS) SOP. Type of test: functional. The settings on record: 30 µM.
Test [11] concerns the target Chromo domain-containing protein 1 (Saccharomyces cerevisiae (strain ATCC 204508 / S288c) (Baker's yeast)) (UniProt P32657). In words: ScCHD-1 Enzyme Inhibition Assay. Note: in the data most compounds retested in dose-response had high values. Format: functional. The settings on record: 30 µM.

For some assays here: Measured potencies and affinities stand elsewhere.

Chain of Protein translocase subunit SecA (Escherichia coli (strain K12)) (P10408 whole entry): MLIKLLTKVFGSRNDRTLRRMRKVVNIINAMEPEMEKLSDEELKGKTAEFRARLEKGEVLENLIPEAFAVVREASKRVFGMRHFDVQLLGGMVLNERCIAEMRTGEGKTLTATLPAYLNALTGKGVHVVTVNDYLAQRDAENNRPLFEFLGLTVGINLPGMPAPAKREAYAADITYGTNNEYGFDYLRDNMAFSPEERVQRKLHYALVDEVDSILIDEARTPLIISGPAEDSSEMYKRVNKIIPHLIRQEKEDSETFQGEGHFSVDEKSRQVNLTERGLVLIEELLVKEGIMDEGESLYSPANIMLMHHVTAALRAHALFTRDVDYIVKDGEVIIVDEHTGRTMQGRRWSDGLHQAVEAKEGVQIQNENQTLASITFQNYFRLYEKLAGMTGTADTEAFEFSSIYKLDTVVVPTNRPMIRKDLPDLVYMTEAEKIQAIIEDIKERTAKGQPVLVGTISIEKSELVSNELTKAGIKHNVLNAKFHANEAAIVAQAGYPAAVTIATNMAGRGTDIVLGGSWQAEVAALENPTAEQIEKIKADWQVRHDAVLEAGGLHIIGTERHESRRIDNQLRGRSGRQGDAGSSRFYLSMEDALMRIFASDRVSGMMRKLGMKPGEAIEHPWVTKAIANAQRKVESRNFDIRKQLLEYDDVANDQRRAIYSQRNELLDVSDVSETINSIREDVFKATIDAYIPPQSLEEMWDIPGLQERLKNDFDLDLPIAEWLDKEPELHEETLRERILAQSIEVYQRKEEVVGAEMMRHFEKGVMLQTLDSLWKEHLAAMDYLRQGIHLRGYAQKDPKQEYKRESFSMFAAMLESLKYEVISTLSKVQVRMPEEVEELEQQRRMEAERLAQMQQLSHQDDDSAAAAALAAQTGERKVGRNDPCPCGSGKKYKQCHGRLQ
Chain of Chromo domain-containing protein 1 (Saccharomyces cerevisiae (strain ATCC 204508 / S288c) (Baker's yeast)) (P32657 whole entry, the tested form may be a part): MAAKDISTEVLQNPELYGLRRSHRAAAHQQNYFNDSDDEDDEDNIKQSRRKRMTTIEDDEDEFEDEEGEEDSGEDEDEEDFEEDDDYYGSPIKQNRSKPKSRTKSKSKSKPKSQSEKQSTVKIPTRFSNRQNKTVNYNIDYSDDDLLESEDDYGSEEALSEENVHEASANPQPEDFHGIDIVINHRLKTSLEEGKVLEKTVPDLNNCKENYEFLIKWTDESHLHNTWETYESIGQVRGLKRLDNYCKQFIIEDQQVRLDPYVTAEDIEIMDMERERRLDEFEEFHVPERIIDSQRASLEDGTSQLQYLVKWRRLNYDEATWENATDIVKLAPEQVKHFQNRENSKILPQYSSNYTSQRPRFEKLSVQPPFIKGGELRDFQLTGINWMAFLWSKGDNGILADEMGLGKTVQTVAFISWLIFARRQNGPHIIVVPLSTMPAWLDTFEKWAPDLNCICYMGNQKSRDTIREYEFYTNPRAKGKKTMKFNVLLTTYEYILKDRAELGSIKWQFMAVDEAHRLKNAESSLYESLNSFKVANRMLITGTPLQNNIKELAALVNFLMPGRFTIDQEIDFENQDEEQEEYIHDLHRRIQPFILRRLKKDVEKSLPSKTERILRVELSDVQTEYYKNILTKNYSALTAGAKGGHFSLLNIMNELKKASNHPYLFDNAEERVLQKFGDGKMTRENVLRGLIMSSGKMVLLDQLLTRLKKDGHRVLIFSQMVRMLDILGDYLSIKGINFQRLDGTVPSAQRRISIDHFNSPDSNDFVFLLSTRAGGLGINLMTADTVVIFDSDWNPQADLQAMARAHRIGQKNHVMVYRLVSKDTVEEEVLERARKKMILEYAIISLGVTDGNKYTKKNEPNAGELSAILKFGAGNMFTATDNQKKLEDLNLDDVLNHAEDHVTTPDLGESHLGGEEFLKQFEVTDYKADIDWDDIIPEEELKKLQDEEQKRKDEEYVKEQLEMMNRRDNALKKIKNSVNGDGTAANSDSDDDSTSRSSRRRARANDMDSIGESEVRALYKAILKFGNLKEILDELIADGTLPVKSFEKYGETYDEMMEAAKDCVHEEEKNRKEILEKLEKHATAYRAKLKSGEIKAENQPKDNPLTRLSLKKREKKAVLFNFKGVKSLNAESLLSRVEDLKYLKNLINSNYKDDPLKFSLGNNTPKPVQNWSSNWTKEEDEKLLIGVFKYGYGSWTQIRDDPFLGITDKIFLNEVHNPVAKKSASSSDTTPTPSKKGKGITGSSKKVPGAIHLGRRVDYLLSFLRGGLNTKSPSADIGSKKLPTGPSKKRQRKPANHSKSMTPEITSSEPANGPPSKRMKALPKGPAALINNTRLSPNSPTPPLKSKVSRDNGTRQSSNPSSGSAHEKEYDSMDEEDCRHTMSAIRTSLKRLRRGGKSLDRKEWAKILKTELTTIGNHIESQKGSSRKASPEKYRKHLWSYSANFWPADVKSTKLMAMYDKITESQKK

For the molecule `CC(=O)Nc1cccc(OCCNC(=O)N(C)Cc2ccco2)c1`, the Percent Effect in test [1] was -4.59%; in [2] it was 2.63%; in test [3] it was 7.27%; in test [4], -2.99%; in test [5], 1.46%; in test [6] it was -4.73%. In addition, the Percent Effect in [7] is 6.62%; in test [8], -1.59%; in test [9], 4.25%; in test [10], 0%; in test [11], -3.97%.
Consider `CC(O)CN1CCN(Cc2csc(-c3ncccn3)n2)CC1` (stereo not given), for which the Percent Effect in test [1] was 1.21%; in test [2], 7.89%; in test [3], -3.51%; in test [4] it was -8.16%; in [5], -3.02%; in [6], 3.55%. Further, the Percent Effect in [7] was 24.6%; in test [8], 16.8%; in test [9], 5.32%; in test [10], 15.6%; in [11] it was -4.73%.
Turning to `COCCCC(=O)NS(=O)(=O)c1ccc2c(c1)OCCCO2`, the Percent Effect is -3.41% in [1]; 5.26% in test [2]; -3.3% in [3]; 9.85% in [4]; -7.94% in test [5]; 5.75% in [6]. Moreover, the Percent Effect in test [7] is -0.0846%; in [8] it was 0.992%; in test [9], 0.493%; in [10], -1.24%; in test [11], 4.1%.
As to `Cc1cnccc1CN1C[C@@H](O)[C@H](Oc2cccc(F)c2)C1`, the Percent Effect in test [1] was -3.16%; in [2] it was 1.35%; in test [3], 10%; in test [4], 2.32%; in test [5], 3.36%; in [6], 0.696%. Further, the Percent Effect in test [7] is 4.37%; in test [8], 16.3%; in test [9], 0%; in test [10] it was 1.3%; in [11], -22.9%.
For `O=C(NCCCO)C1CC(=O)N(c2n[nH]c3cccc(F)c23)C1` (stereo not given), the Percent Effect in [1] is 0.204%; in test [2], 17.3%; in test [3], -5.17%; in test [4], -2.48%; in test [5], 1.57%; in test [6], -12.2%. In addition, the Percent Effect was 10.5% in test [7]; 2.36% in [8]; 5.29% in test [9]; 15.4% in test [10]; -14.8% in [11].
For the molecule `CCN1CC(C(=O)N2CCC(Oc3ccccc3C)CC2)CC1=O` (stereo not given), the Percent Effect in [1] was -1.72%; in test [2], 2.74%; in test [3], 2.75%; in [4], 3.46%; in [5], -7.94%; in test [6] it was 2%. Further, the Percent Effect was 8.65% in test [7]; 7.65% in [8]; 3.12% in test [9]; 21% in test [10]; -0.203% in test [11].
On to `Cc1csc(N2CCN(Cc3ccccn3)CC2C)n1` (stereo not given), for which the Percent Effect in [1] was -3.15%; in test [2], 5.48%; in test [3] it was -20.3%; in test [4], -2.48%; in test [5] it was -2.74%; in [6], 0.909%. Besides, the Percent Effect in test [7] is 13.3%; in test [8] it was 19.9%; in test [9] it was 9.68%; in test [10] it was 12.5%; in test [11], -2.29%.
Turning to `CCOc1ccc(NC(=O)CN2CCN(c3nccn3C)CC2)cc1`, the Percent Effect in test [1] was 0.133%; in test [2], 10.4%; in test [3], 0.177%; in [4], -1.93%; in [5], 7.79%; in test [6], -3.23%. Also, the Percent Effect in test [7] is 15.5%; in test [8] it was -6.28%; in [9], 9.52%; in test [10], 14.1%; in [11], -9%.
As for `Nc1nc2c(c(=O)[nH]1)CCN(C(=O)c1cccc3nccnc13)C2`, the Percent Effect is -2.43% in test [1]; 10.4% in test [2]; -11.5% in test [3]; 9.88% in test [4]; 2.46% in [5]; -12.4% in test [6]. For the same molecule, the Percent Effect in test [7] is 20.6%; in [8], -5.63%; in test [9], 4.3%; in [10], 8.64%; in [11] it was -0.6%.
On to `Fc1ccc(OCCCN2CCOC(Cn3cncn3)C2)cc1` (stereo not given), for which the Percent Effect is -1.31% in test [1]; -3.8% in test [2]; 6.98% in [3]; 5.51% in test [4]; 3.79% in [5]; -3.23% in [6]. The Percent Effect in test [7] was 3.43%; in test [8], 2.48%; in test [9] it was 0%; in test [10] it was 2.53%; in [11] it was -15.5%.
